Measurements as given in article PMC12820563, “FoxP3 forms a head-to-head dimer in vivo and stabilizes its multimerization on adjacent microsatellites”.
The full ranking holds about 16,000 sequences; the median of “rpm ratio (pull-down/input)” is about 0.94, and the highest 2% start at about 1.7. This is one part of a sample in which the highest values are shown more often than they occur.

The sequences below were run against T1, MBP-FoxP1dN (Mus musculus, UniProt P58462 326-579) (assay: PD-seq (MBP pull-down with sequencing); 20 mM Tris-HCl pH 7.5, 100 mM NaCl, 1.5 mM MgCl2, 0.4 uM protein, 0.1 uM dsDNA library, 30 min, room temperature, amylose pull-down; high values mean tight binding). Conditions: protein: recombinant; tags: His6-MBP; chain copies: 2; dsDNA, one strand shown.
T1 sequence: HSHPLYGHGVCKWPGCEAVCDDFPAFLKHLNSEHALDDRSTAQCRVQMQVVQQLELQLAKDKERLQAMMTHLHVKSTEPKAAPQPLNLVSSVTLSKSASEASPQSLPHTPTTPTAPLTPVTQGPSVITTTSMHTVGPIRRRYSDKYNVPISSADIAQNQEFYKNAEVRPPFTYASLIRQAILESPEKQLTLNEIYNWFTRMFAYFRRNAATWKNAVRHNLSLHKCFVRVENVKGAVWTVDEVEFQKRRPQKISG
Outline: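 The N-terminus-lacking fragment of mouse FoxP3 or FoxP1 carried a His6-MBP tag and was expressed in E. coli. At 0.4 µM it was incubated with 0.1 µM Klenow-filled degenerate double-stranded DNA library for 30 min at room temperature in Tris pH 7.5 buffer with NaCl and MgCl2, and complexes were caught on amylose resin, washed three times, released with proteinase K, PCR-barcoded and Illumina-sequenced. Binding is reads-per-million enrichment of pull-down over input with replicates pooled.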

| Sequence | binding signal |
| --- | --- |
| GATGATTGTTCTCCCAGCTGATGAATTTTTTACTTCGAGTAAACAAATTTTCCTAATCTTTCTGTTCAAGCGCCATCTAC | 1.05 RPM ratio (pull-down/input) |
| GATGATTGTTCTCCCAGCTGATGAATTAACACATTCGAGTAAACAAATTTTCCTAATCTTTCTGTTCAAGCGCCATCTAC | 1.18 RPM ratio (pull-down/input) |
| GATGATTGTTCTCCCAGCTGATGAATTATTTGCATCGAGTAAACAAATTTTCCTAATCTTTCTGTTCAAGCGCCATCTAC | 1.89 RPM ratio (pull-down/input) |
| GATGATTGTTCTCCCAGCTGATGAATTGTATCTTTCGAGTAAACAAATTTTCCTAATCTTTCTGTTCAAGCGCCATCTAC | 1.31 RPM ratio (pull-down/input) |
| GATGATTGTTCTCCCAGCTGATGAATTAGATTGCTCGAGTAAACAAATTTTCCTAATCTTTCTGTTCAAGCGCCATCTAC | 0.987 RPM ratio (pull-down/input) |
| GATGATTGTTCTCCCAGCTGATGAATTTTTCGCGTCGAGTAAACAAATTTTCCTAATCTTTCTGTTCAAGCGCCATCTAC | 1.01 RPM ratio (pull-down/input) |
| GATGATTGTTCTCCCAGCTGATGAATTGCTATGCTCGAGTAAACAAATTTTCCTAATCTTTCTGTTCAAGCGCCATCTAC | 1.01 RPM ratio (pull-down/input) |
| GATGATTGTTCTCCCAGCTGATGAATTTGTTTTGTCGAGTAAACAAATTTTCCTAATCTTTCTGTTCAAGCGCCATCTAC | 2.33 RPM ratio (pull-down/input) |
| GATGATTGTTCTCCCAGCTGATGAATTCCAAGCGTCGAGTAAACAAATTTTCCTAATCTTTCTGTTCAAGCGCCATCTAC | 0.867 RPM ratio (pull-down/input) |
| GATGATTGTTCTCCCAGCTGATGAATTGCATTGTTCGAGTAAACAAATTTTCCTAATCTTTCTGTTCAAGCGCCATCTAC | 1.43 RPM ratio (pull-down/input) |
| GATGATTGTTCTCCCAGCTGATGAATTGAGATGCTCGAGTAAACAAATTTTCCTAATCTTTCTGTTCAAGCGCCATCTAC | 1.07 RPM ratio (pull-down/input) |
| GATGATTGTTCTCCCAGCTGATGAATTGTGCCTATCGAGTAAACAAATTTTCCTAATCTTTCTGTTCAAGCGCCATCTAC | 1.09 RPM ratio (pull-down/input) |
| GATGATTGTTCTCCCAGCTGATGAATTTTGTCTGTCGAGTAAACAAATTTTCCTAATCTTTCTGTTCAAGCGCCATCTAC | 1.02 RPM ratio (pull-down/input) |
| GATGATTGTTCTCCCAGCTGATGAATTTATTGGCTCGAGTAAACAAATTTTCCTAATCTTTCTGTTCAAGCGCCATCTAC | 1.09 RPM ratio (pull-down/input) |
| GATGATTGTTCTCCCAGCTGATGAATTGCTGCTGTCGAGTAAACAAATTTTCCTAATCTTTCTGTTCAAGCGCCATCTAC | 1.29 RPM ratio (pull-down/input) |
| GATGATTGTTCTCCCAGCTGATGAATTTGTATCATCGAGTAAACAAATTTTCCTAATCTTTCTGTTCAAGCGCCATCTAC | 1.51 RPM ratio (pull-down/input) |

| Sequence | binding signal |
| --- | --- |
| GATGATTGTTCTCCCAGCTGATGAATTTCTCTATTCGAGTAAACAAATTTTCCTAATCTTTCTGTTCAAGCGCCATCTAC | 0.936 RPM ratio (pull-down/input) |
| GATGATTGTTCTCCCAGCTGATGAATTCTATTTTTCGAGTAAACAAATTTTCCTAATCTTTCTGTTCAAGCGCCATCTAC | 1.61 RPM ratio (pull-down/input) |
| GATGATTGTTCTCCCAGCTGATGAATTTTTTTATTCGAGTAAACAAATTTTCCTAATCTTTCTGTTCAAGCGCCATCTAC | 0.953 RPM ratio (pull-down/input) |
| GATGATTGTTCTCCCAGCTGATGAATTGTATTTGTCGAGTAAACAAATTTTCCTAATCTTTCTGTTCAAGCGCCATCTAC | 2.5 RPM ratio (pull-down/input) |
| GATGATTGTTCTCCCAGCTGATGAATTCTTGTGTTCGAGTAAACAAATTTTCCTAATCTTTCTGTTCAAGCGCCATCTAC | 1.6 RPM ratio (pull-down/input) |
| GATGATTGTTCTCCCAGCTGATGAATTTCAATAATCGAGTAAACAAATTTTCCTAATCTTTCTGTTCAAGCGCCATCTAC | 1.31 RPM ratio (pull-down/input) |
| GATGATTGTTCTCCCAGCTGATGAATTCCCTTTCTCGAGTAAACAAATTTTCCTAATCTTTCTGTTCAAGCGCCATCTAC | 0.783 RPM ratio (pull-down/input) |
| GATGATTGTTCTCCCAGCTGATGAATTCACCCGGTCGAGTAAACAAATTTTCCTAATCTTTCTGTTCAAGCGCCATCTAC | 0.783 RPM ratio (pull-down/input) |
| GATGATTGTTCTCCCAGCTGATGAATTGGTGTTTTCGAGTAAACAAATTTTCCTAATCTTTCTGTTCAAGCGCCATCTAC | 2.65 RPM ratio (pull-down/input) |
| GATGATTGTTCTCCCAGCTGATGAATTAAATGTATCGAGTAAACAAATTTTCCTAATCTTTCTGTTCAAGCGCCATCTAC | 1.4 RPM ratio (pull-down/input) |
| GATGATTGTTCTCCCAGCTGATGAATTCTGTGTATCGAGTAAACAAATTTTCCTAATCTTTCTGTTCAAGCGCCATCTAC | 1.79 RPM ratio (pull-down/input) |
| GATGATTGTTCTCCCAGCTGATGAATTTCTGTTATCGAGTAAACAAATTTTCCTAATCTTTCTGTTCAAGCGCCATCTAC | 1.69 RPM ratio (pull-down/input) |
| GATGATTGTTCTCCCAGCTGATGAATTGTCGTATTCGAGTAAACAAATTTTCCTAATCTTTCTGTTCAAGCGCCATCTAC | 1.14 RPM ratio (pull-down/input) |
| GATGATTGTTCTCCCAGCTGATGAATTTTGTTAGTCGAGTAAACAAATTTTCCTAATCTTTCTGTTCAAGCGCCATCTAC | 1.82 RPM ratio (pull-down/input) |
| GATGATTGTTCTCCCAGCTGATGAATTGTATTTTTCGAGTAAACAAATTTTCCTAATCTTTCTGTTCAAGCGCCATCTAC | 1.8 RPM ratio (pull-down/input) |
| GATGATTGTTCTCCCAGCTGATGAATTCTGCGCGTCGAGTAAACAAATTTTCCTAATCTTTCTGTTCAAGCGCCATCTAC | 0.978 RPM ratio (pull-down/input) |
